Reference: PubChem BioAssay (NCATS)
Results filed as inconclusive are left out. Activity calls are given as the source filed them. Calls follow the shape of the dose curve; as a rule, active = well fitted curve in the direction sought with a large enough effect; inconclusive = small, poorly fitted or top-dose-only effect, or another doubt; inactive = no such curve, though single readings can be large; an effect the other way counts as inactive or inconclusive.

Assays:
[1] = qHTS of pediatric cancer cell lines to identify multiple opportunities for drug repurposing: Primary screen for LAN-5 cells (AID 1347100); details: LAN-5 neuroblastoma viability, CellTiter-Glo luminescence, 48 h; series mostly up to 46 µM; also: potency is read from the fitted curve at half-maximal effect
In short: (§1)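 Viability after 48 h compound treatment at 37C, 500-1,000 cells/well, read as ATP luminescence with CellTiter-Glo. Primary screens used 11-point (MIPE, 0.78 nM-46 µM) or 8-point (NPC, 0.59 nM-46 µM) final concentrations; follow-up screens used 11-point dilutions.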

[2] = qHTS of pediatric cancer cell lines to identify multiple opportunities for drug repurposing: Primary screen for MG 63 (6-TG R) cells (AID 1347105); details: MG 63 (6-TG R) viability, CellTiter-Glo, 48 h; series mostly up to 46 µM; also: nearly all actives have a fitted effect of over 50% in size; also: potency is read from the fitted curve at half-maximal effect
In short: (§2)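 500-1,000 cells/well; 5 h pre-incubation 37 °C/5% CO2; compound pinned; 48 h; CellTiter-Glo, 15 min RT; luminescence. MIPE 11-pt from 0.78 nM, NPC 8-pt from 0.59 nM final. Bortezomib 2.3 µM final as positive control.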

[3] = qHTS of pediatric cancer cell lines to identify multiple opportunities for drug repurposing: Primary screen for control Hh wild type fibroblast cells (AID 1347106); details: Hh wild-type fibroblast viability, CellTiter-Glo luminescence, 48 h; series mostly up to 46 µM;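 also: a drop in luminescence marks cytotoxicity and a rise apparent proliferation; nearly all actives have a fitted effect of over 55% in size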
In short: as §1

[4] = qHTS of pediatric cancer cell lines to identify multiple opportunities for drug repurposing: Confirmatory screen for NB1643 cells (AID 1347109); details: NB1643 neuroblastoma cell viability; series mostly up to 45.9 µM; also: nearly all actives have a fitted effect of over 45% in size; also: potency is read from the fitted curve at half-maximal effect
In short: as §1

[5] = qHTS of pediatric cancer cell lines to identify multiple opportunities for drug repurposing: Confirmatory screen for SK-N-MC cells (AID 1347111); details: SK-N-MC cell viability; series mostly up to 45.9 µM;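 also: cells exposed to compound for 48 h before the readout; nearly all actives have a fitted effect of over 70% in size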; also: potency is read from the fitted curve at half-maximal effect
In short: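 SK-N-MC cells at 500-1,000 cells/well in growth media were pre-incubated 5 h, then exposed to compounds at 11-point dilutions for 48 h at 37 degrees C, 5% CO2. Viability was read as CellTiter-Glo luminescence.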

[6] = qHTS of pediatric cancer cell lines to identify multiple opportunities for drug repurposing: Confirmatory screen for LAN-5 cells (AID 1347113); details: LAN-5 neuroblastoma cell viability; series mostly up to 45.9 µM; also: nearly all actives have a fitted effect of over 65% in size; also: potency is read from the fitted curve at half-maximal effect
In short: as §1

[7] = qHTS of pediatric cancer cell lines to identify multiple opportunities for drug repurposing: Confirmatory screen for DAOY cells (AID 1347114); details: DAOY medulloblastoma cells viability, cytotoxicity qHTS; series mostly up to 45.9 µM; also: nearly all actives have a fitted effect of over 65% in size; also: potency is read from the fitted curve at half-maximal effect
In short: (§3)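 Viability measured as metabolically active cells via CellTiter-Glo luminescence following 48 hours of compound exposure, 11-point dilutions in confirmatory testing. 500-1,000 cells/well plated 5 hours before dosing; controls were DMSO and 2.3 µM bortezomib.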

[8] = qHTS of pediatric cancer cell lines to identify multiple opportunities for drug repurposing: Confirmatory screen for BT-37 cells (AID 1347117); details: BT-37 pediatric cancer cells, viability; series mostly up to 45.9 µM; also: nearly all actives have a fitted effect of over 55% in size; also: potency is read from the fitted curve at half-maximal effect
In short: as §1

[9] = qHTS of pediatric cancer cell lines to identify multiple opportunities for drug repurposing: Confirmatory screen for TC32 cells (AID 1347118); details: TC32 Ewing sarcoma cells viability qHTS; series mostly up to 45.9 µM; also: nearly all actives have a fitted effect of over 65% in size; also: potency is read from the fitted curve at half-maximal effect
In short: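 Luminescent CellTiter-Glo read-out of metabolically active TC32 cells after 48 h compound exposure. Primary: MIPE 11-point, 0.78 nM–46 µM; NPC 8-point, 0.59 nM–46 µM. Confirmatory: 11-point dilutions.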

[10] = qHTS of pediatric cancer cell lines to identify multiple opportunities for drug repurposing: Primary screen for Rh18 cells (AID 1347102); details: Rh18 rhabdomyosarcoma viability, CellTiter-Glo luminescence, 48 h; series mostly up to 46 µM; also: nearly all actives have a fitted effect of over 65% in size; also: potency is read from the fitted curve at half-maximal effect
In short: as §1

[11] = qHTS of pediatric cancer cell lines to identify multiple opportunities for drug repurposing: Primary screen for Rh30 cells (AID 1347107); details: Rh30 rhabdomyosarcoma viability, CellTiter-Glo luminescence, 48 h; series mostly up to 46 µM; also: nearly all actives have a fitted effect of over 75% in size
In short: as §1

[12] = qHTS of pediatric cancer cell lines to identify multiple opportunities for drug repurposing: Confirmatory screen for A673 cells (AID 1347110); details: A673 Ewing sarcoma cell viability; series mostly up to 45.9 µM; also: nearly all actives have a fitted effect of over 65% in size; also: potency is read from the fitted curve at half-maximal effect
In short: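 A673 cells seeded at 500-1,000 cells/well, rested 5 h, then dosed; primary MIPE 11-point (0.78 nM to 46 µM), NPC (0.59 nM to 46 µM); confirmatory 11-point. CellTiter-Glo luminescence after 48 h.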

[13] = qHTS of pediatric cancer cell lines to identify multiple opportunities for drug repurposing: Primary screen for RD cells (AID 1347104); details: RD rhabdomyosarcoma viability, CellTiter-Glo luminescence, 48 h; series mostly up to 46 µM; also: nearly all actives have a fitted effect of over 55% in size; also: potency is read from the fitted curve at half-maximal effect
In short: as §2

[14] = qHTS of pediatric cancer cell lines to identify multiple opportunities for drug repurposing: Confirmatory screen for BT-12 cells (AID 1347112); details: BT-12 rhabdoid tumor cells, viability; series mostly up to 45.9 µM; also: nearly all actives have a fitted effect of over 55% in size; also: potency is read from the fitted curve at half-maximal effect
In short: as §1

[15] = qHTS of pediatric cancer cell lines to identify multiple opportunities for drug repurposing: Primary screen for OHS-50 cells (AID 1347103); details: OHS-50 osteosarcoma viability, CellTiter-Glo luminescence, 48 h; series mostly up to 57.3 µM; also: nearly all actives have a fitted effect of over 40% in size; also: potency is read from the fitted curve at half-maximal effect
In short: (§4)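 Cells (500-1,000/well) rested 5 h, then received compounds for 48 h; metabolically active cells were measured by CellTiter-Glo luminescence. Final concentrations spanned up to 46 µM (MIPE, 11-point) or 0.59 nM-46 µM (NPC, 8-point) in primary screens, 11-point in follow-ups.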

[16] = qHTS of pediatric cancer cell lines to identify multiple opportunities for drug repurposing: Primary screen for Rh41 cells (AID 1347108); details: Rh41 rhabdomyosarcoma viability, CellTiter-Glo luminescence, 48 h; series mostly up to 46 µM; also: nearly all actives have a fitted effect of over 70% in size; also: potency is read from the fitted curve at half-maximal effect
In short: as §2

[17] = qHTS of pediatric cancer cell lines to identify multiple opportunities for drug repurposing: Confirmatory screen for NB-EBc1 cells (AID 1347115); details: NB-EBc1 neuroblastoma cells, viability (cytotoxicity); series mostly up to 45.9 µM; also: nearly all actives have a fitted effect of over 45% in size
In short: as §1

[18] = qHTS of pediatric cancer cell lines to identify multiple opportunities for drug repurposing: Confirmatory screen for SJ-GBM2 cells (AID 1347116); details: SJ-GBM2 glioblastoma cells, viability; series mostly up to 45.9 µM; also: nearly all actives have a fitted effect of over 60% in size; also: potency is read from the fitted curve at half-maximal effect
In short: as §3

[19] = qHTS of pediatric cancer cell lines to identify multiple opportunities for drug repurposing: Primary screen for BT-12 cells (AID 1347101); details: BT-12 viability, CellTiter-Glo luminescence, 48 h; series mostly up to 57.3 µM; also: potency is read from the fitted curve at half-maximal effect; nearly all actives have a fitted effect of over 25% in size
In short: as §4

Measured: Potency

COc1ccc2c(c1)c(C1=C(c3c[nH]c4ccccc34)C(=O)NC1=O)cn2CCCN(C)C
active: [1] 16.6 µM | [4] 20.8 µM | [5] 8.27 µM | [6] 16.5 µM | [7] 23.3 µM | [8] 23.3 µM | [9] 23.3 µM
inactive: [2] | [3]

Cc1csc(-c2nnc(Nc3ccc(Oc4ncccc4-c4ccnc(N)n4)cc3)c3ccccc23)c1
inactive: [10] | [2] | [3] | [11]
active: [1] 0.001 µM | [12] 9.27 µM | [5] 0.0261 µM | [7] 23.3 µM

COc1ccc(CCN(C)CCCOc2ccc(S(=O)(=O)c3[nH]c4ccccc4c3C(C)C)cc2)cc1OC
active: [1] 23.5 µM
inactive: [2] | [3] | [11]

CC1=C[C@@H]2[C@@H]([C@@H](O)C[C@@]3(C)[C@H]2C[C@@H](C)[C@]3(O)C(=O)CO)[C@@]2(C)Cc3cnn(-c4ccccc4)c3C=C12
active: [1] 23.5 µM | [13] 29.6 µM | [12] 23.3 µM | [5] 9.27 µM | [9] 10.4 µM
inactive: [10] | [3] | [14] | [7]

NC(=O)c1nnn(Cc2cc(Cl)c(C(=O)c3ccc(Cl)cc3)c(Cl)c2)c1N
inactive: [2] | [3]
active: [1] 20.9 µM | [15] 21.7 µM

CN1CCN(c2cccc(Nc3nc4c(-c5ccc(S(C)(=O)=O)cc5)cccn4n3)c2)CC1
inactive: [3]
active: [1] 13.2 µM | [10] 18.7 µM | [15] 7.69 µM | [16] 18.7 µM

COc1cc(F)c(C(C)C)cc1-c1ccc(C(F)(F)F)cc1CN1C(=O)O[C@H](c2cc(C(F)(F)F)cc(C(F)(F)F)c2)[C@@H]1C
active: [1] 18.7 µM
inactive: [10] | [13] | [2] | [3] | [11] | [16]

Clc1ccc(COC(Cn2ccnc2)c2ccc(Cl)cc2Cl)c(Cl)c1 (stereo not given)
active: [1] 23.5 µM | [15] 19.3 µM

O=C(c1ccc(C=Cc2n[nH]c3ccccc23)cc1)N1CCNCC1
inactive: [10] | [3]
active: [1] 0.833 µM | [15] 2.17 µM

C[C@@H](N)c1ccc(C(=O)Nc2ccnc3[nH]ccc23)cc1
active: [1] 16.6 µM
inactive: [2] | [3] | [11]

COc1c(C)c2c(c(O)c1CC=C(C)CCC(=O)O)C(=O)OC2
active: [1] 3.32 µM
inactive: [10] | [3] | [11] | [16]

CCC(C)SSc1ncc[nH]1 (stereo not given)
inactive: [3] | [11]
active: [1] 14.8 µM | [15] 15.3 µM | [13] 26.4 µM | [2] 23.5 µM | [4] 18.5 µM | [5] 8.27 µM | [14] 23.3 µM | [6] 13.1 µM | [9] 13.1 µM

CCCCn1c(=O)n(Cc2ccccc2F)c(=O)c2[nH]c(Cc3ccc(NC(C)=O)cc3)nc21
inactive: [1] | [10] | [3] | [4] | [14] | [6] | [17] | [8]
active: [2] 18.7 µM | [18] 11.7 µM

COc1cc2c(cc1OC)CC(=O)N(CCCN(C)C[C@H]1Cc3cc(OC)c(OC)cc31)CC2
inactive: [1] | [10] | [2] | [3] | [11]

CC1C(=O)OC2C(O)C34C5CC(C(C)(C)C)C36C(OC(=O)C6O)OC4(C(=O)O5)C12O (stereo not given)
active: [1] 20.9 µM | [12] 18.5 µM
not listed: [13] | [19]
inactive: all other assays above

Cc1ccc(C(=O)N(CCCN)[C@@H](c2nc3cc(Cl)ccc3c(=O)n2Cc2ccccc2)C(C)C)cc1
inactive: [3] | [11]
active: [1] 0.001 µM | [15] 0.001 µM | [12] 0.0076 µM | [5] 0.024 µM | [14] 0.759 µM | [7] 0.012 µM | [8] 0.0537 µM | [9] 0.0479 µM

CC(C)n1c(C=C[C@H](O)C[C@H](O)CC(=O)O)c(-c2ccc(F)cc2)c2ccccc21
inactive: [1] | [11] | [16] | [6]
active: [10] 5.9 µM | [15] 4.32 µM | [2] 1.48 µM | [12] 4.65 µM | [5] 23.3 µM | [7] 3.69 µM | [18] 13.1 µM | [8] 14.7 µM | [9] 16.5 µM

COc1ccc2cc1Oc1ccc(cc1)C[C@H]1c3cc(c(OC)cc3CCN1C)Oc1c(OC)c(OC)cc3c1[C@H](C2)N(C)CC3
active: [19] 7.69 µM | [15] 17.2 µM
inactive: [10]

Cc1cnc(-c2cc(N3CCN(C(=O)CCS(C)(=O)=O)CC3)ncc2Cl)c(C)c1
active: [8] 29.3 µM
not listed: [13] | [15] | [18] | [19]
inactive: all other assays above
